Screens as filed in PubChem BioAssay.
Pf growth 48h – P. falciparum growth inhibition at 48 hours (one generation) | P. falciparum luciferase growth in erythrocytes, 48 h | Potency, µM (titrated, usually from 28.7 µM), inactives show top-dose activity change, negative = inhibition, most hits filed as inhibitors | 310,000 compounds, 5.9% hits
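Growth was read as firefly luciferase luminescence after a 48 h, 37 C, 5% CO2 exposure of compounds to reporter-bearing P. falciparum cultures (0.1% parasitemia, 2% hematocrit final) in Albumax-supplemented RPMI 1640.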
AMA1-RON2 inh – AMA1-RON2 (P. falciparum) interaction inhibition | AlphaScreen AMA1-biotinylated RON2 peptide binding | Potency, µM (highest dose often 58.2 µM), for inactives: at the highest dose activity change, negative = inhibition, most hits filed as inhibitors | 360,000 compounds, 0.2% hits | AID 720542;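 note: 0% = vehicle wells and -100% = peptide control; nearly all actives have a fitted effect of over 45% in size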
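AMA1 (3D7) with his tag at 25 nM final met compounds first, then biotinylated RON2 peptide at 25 nM; detection used donor plus acceptor beads, 10 µg/mL apiece, read by AlphaScreen after 30 min at room temperature.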
Pf growth 96h – P. falciparum growth inhibition at 96 hours; AID 504834; P. falciparum luciferase reporter growth, 96 h; 320,000 compounds, 6.9% hits; Potency, µM (top dose mostly 28.7 µM), for inactives: top-dose activity change, negative = inhibition, usual class: inhibitors
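Erythrocytes infected with luciferase-expressing P. falciparum were dispensed at 2% hematocrit and 0.05% parasitemia (final), then incubated with compounds 96 hours at 37 C in 5% CO2. Luminescence after detection reagent addition reported growth.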
Vaccinia Venus – vaccinia inhibition (Venus reporter); Vaccinia virus Venus reporter expression, fluorescence; Potency, µM (top dose mostly 36.5 µM), for the others: at the highest dose activity change, negative = inhibition, usual class: inhibitors; 330,000 compounds, 0.46% hits; AID 720580; calls by dose curve; tested in A549 cells; note: nearly all actives have a fitted effect of over 30% in size
Vaccinia mCherry – vaccinia inhibition (mCherry reporter) | 310,000 compounds, 0.63% hits | AID 720579 | Potency, µM (highest dose often 36.5 µM), inactives show top-dose activity change, negative = inhibition, actives largely listed as inhibitors | Vaccinia virus mCherry reporter infection, fluorescence; calls by dose curve; tested in A549 cells; note: nearly all actives have a fitted effect of over 35% in size
* marks the source's active call; other numbers are inactive results; i = inactive; ? = inconclusive; . = not tested or not shown; [ ] = remark or other dose. The list is not random: actives were taken first. Their share in the collection is about 8.7%. Unless noted, calls come from the whole dose curve; as a rule, active = well fitted curve in the direction sought with a large enough effect; inconclusive = small, poorly fitted or top-dose-only effect, or another doubt; inactive = no such curve, though single readings can be large; an effect the other way counts as inactive or inconclusive. Unless noted, % is set by controls: 0 for no effect and ±100 for the full control effect; potency is the fitted concentration of half-maximal effect.

SMILES	Pf growth 48h	AMA1-RON2 inh	Pf growth 96h	Vaccinia Venus	Vaccinia mCherry
O=S(=O)(Nc1ccc(O)c(CN2CCCCC2)c1)c1ccccc1	?	-2%	0.59µM*	18%	.
Oc1ccccc1-c1nc(N2CCCC2)c2ccccc2n1	.	1%	4.1µM*	.	.
Cc1ccc(O)c(NC(=O)c2nc3nc(C)cc(C(F)F)n3n2)c1	.	.	.	-27%	-25%
CCOc1ccc(CCNC(=O)c2ccc(C)c(-n3cnc4cccnc43)c2)cc1	.	.	.	-14%	-12%
Cn1nnnc1SCCCNCc1cc(Cl)ccc1OCc1ccc(F)cc1	.	.	.	-27%	-7%
COc1ccc(C(=O)NCCc2c[nH]c3ccccc23)cc1[N+](=O)[O-]	0%	-15%	13µM*	-17%	-2%
CC(CN1CCc2nnc(CNC(=O)c3cccc(F)c3)n2CC1)c1ccccc1 (stereo unspecified)	.	.	.	-10%	-12%
Cc1cccc(CCNC(=O)c2cccc(NC3=NC4CS(=O)(=O)CC4S3)c2)c1 (stereo unspecified)	2%	13%	15µM*	3%	i
Cn1cnnc1Sc1ccc(CN2CCOc3ccc(C4=Cc5ccccc5CC4)cc3C2)o1	.	.	.	-6%	-23%
CCN(CC)P(=O)(Nc1cccc(C(F)(F)F)c1)c1ccc(N(C)C)cc1NC(=O)c1ccco1 (stereo unspecified)	2.1µM*	?	1.9µM*	.	.
CN(C)c1ccc(/C=C/c2nnnn2-c2ccccc2)cc1	196%	?	13µM*	-14%	-24%
COCc1nnc(NS(=O)(=O)c2ccccc2)s1	4%	4%	1µM*	-4%	i
COc1ccc2c(COC(=O)c3cccc(S(=O)(=O)NCC(C)C)c3)cc(=O)oc2c1	9.3µM*	8%	?	-20%	-3%
Cc1sc2nc(CSc3ccccc3)nc(N3CCOCC3)c2c1C	?	-19%	?	-22%	-10%
COc1cc(-c2ccc(N)c(OC)c2)ccc1N	41%	-20%	44%	-20%	-10%
COc1ccccc1CNC(=O)c1cnn(-c2nccc(-c3cccs3)n2)c1C	.	.	.	-13%	-9%
CN(C)CCN1C(=O)c2ccccc2N(C)c2ccccc21	-18%	.	3µM*	.	.
COC(=O)c1cc(OC)c(OC)c(OC)c1NC(=O)c1cc(=O)n(C)c(=O)n1C	.	.	.	-11%	-17%
O=C(Nc1ccc(SC(F)F)cc1)c1cc(-c2ccncc2)nc2ccccc12	?	0%	5.2µM*	.	.
CN(C)CCNc1ncnc2c1sc1nc(N3CCCC3)c3c(c12)CC(C)(C)OC3	0%	-17%	-17%	-18%[7.34 µM]	-24%[7.34 µM]
O=C(Oc1cccc(OC(=O)c2ccco2)c1)c1ccco1	-23%	5%	15µM*	.	.
O=C(/C=C/c1ccc(Cl)cc1)N1CCC(c2nc3ccccc3o2)CC1	.	.	.	-6%	-5%
Cc1ncc2c(c1CNC(=O)/C=C/c1cccs1)CCN(C(=O)c1c(C)noc1C)C2	.	.	.	8%	-14%
CN1CCN(c2nc(Nc3cccc(C(F)(F)F)c3)nc(N3CCOCC3)n2)CC1	2.1µM*	?	0%	.	.
CCOc1ccccc1NC(=O)Nc1ccncc1	3.3µM*	-4%	15%	-18%	-22%
SMILES	Pf growth 48h	AMA1-RON2 inh	Pf growth 96h	Vaccinia Venus	Vaccinia mCherry
CCN(CC)CCNC(=O)c1nn(C)c2c1CS(=O)(=O)c1ccccc1-2	.	.	.	-3%	-3%
O=C1/C(=C/c2ccc(O)cc2)SC(=S)N1CC1CCCO1 (stereo unspecified)	-27%	-13%	?	85%	?
Cc1ccc(C)c(NC(=O)CCN2CCC(C)CC2)c1	10%	1%	5.2µM*	-25%	i
O=C(Nc1cccc(Br)c1)c1ccc(Cl)c(S(=O)(=O)N2CCOCC2)c1	6.6µM*	12%	-3%	?	?
CC[C@H](NC(C)C)[C@H](O)c1ccc(O)c2[nH]c(=O)ccc12	-27%	.	0.24µM*	.	.
CCC(=O)N1CCc2cc(Br)cc(S(=O)(=O)CCC(=O)Nc3ccc(C)c(C)c3)c21	.	.	.	5%	-2%
COc1ccc(C(=O)O)cc1S(=O)(=O)Nc1ccc(C)cc1	62%	6%	5%	.	.
COc1ccc(OC)c(CNC(=O)CN(c2ccc(C)cc2)S(=O)(=O)N(C)C)c1	.	.	.	-3%	4%
